# IL-1B inflam inh = qHTS for Inhibitors of Inflammasome Signaling: IL-1-beta AlphaLISA Primary Screen; THP-1 LPS/ATP IL-1B secretion, AlphaLISA, 16 h; active compounds read low; activity change, % at 57.5 µM; 4.7% of 360,000 active; in the data active = activity change below about -50%; inconclusive = mostly about -30% to -49%; note: % is set by controls: 0 for no effect and ±100 for the full control effect
#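 THP-1 cells pretreated 1 hr with compounds (up to 57.5 uM final), then stimulated with LPS (250 ng/mL final) plus ATP (1.25 mM final); secreted IL-1B measured by AlphaLISA after 16 hr, decreased signal indicating inhibition.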
# TGFb SMAD3 inh = qHTS for Inhibitors of TGF-b; HepG2 CAGA-GFP TGF-b/SMAD3 reporter, GFP fluorescence, 18 h; TGF-beta stimulated, 500 pg/mL final; Potency, µM (titrated, usually from 46.1 µM), for inactives: at the top dose activity, negative = inhibition, usual class: inhibitors; 1.2% of 410,000 active; AID 588855, 2011; note: potency is the fitted concentration of half-maximal effect; % is set by controls: 0 for no effect and ±100 for the full control effect; nearly all actives have a fitted effect of over 65% in size
#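 HEPG2 CAGA-GFP reporter cells (1000/well, DMEM with 1% FBS) received compounds, then recombinant TGF-beta at 500 pg/mL final for 18 hours at 37 degrees C. Per-cell GFP summed per well was normalised to unstimulated and stimulated DMSO controls before curve fitting.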
# S-ASM inh = Inhibitors of Secretory Acid Sphingomyelinase (S-ASM): qHTS; placental ASM, HMU-PC fluorogenic substrate, 60 min; Potency, µM (titrated, usually from 57.5 µM), inactives show at the top dose activity change, negative = inhibition, most hits filed as inhibitors; 0.006% of 340,000 active; AID 504937, 2011; note: potency is the fitted concentration of half-maximal effect
# Target sequence (P17405 47-631 limits assumed): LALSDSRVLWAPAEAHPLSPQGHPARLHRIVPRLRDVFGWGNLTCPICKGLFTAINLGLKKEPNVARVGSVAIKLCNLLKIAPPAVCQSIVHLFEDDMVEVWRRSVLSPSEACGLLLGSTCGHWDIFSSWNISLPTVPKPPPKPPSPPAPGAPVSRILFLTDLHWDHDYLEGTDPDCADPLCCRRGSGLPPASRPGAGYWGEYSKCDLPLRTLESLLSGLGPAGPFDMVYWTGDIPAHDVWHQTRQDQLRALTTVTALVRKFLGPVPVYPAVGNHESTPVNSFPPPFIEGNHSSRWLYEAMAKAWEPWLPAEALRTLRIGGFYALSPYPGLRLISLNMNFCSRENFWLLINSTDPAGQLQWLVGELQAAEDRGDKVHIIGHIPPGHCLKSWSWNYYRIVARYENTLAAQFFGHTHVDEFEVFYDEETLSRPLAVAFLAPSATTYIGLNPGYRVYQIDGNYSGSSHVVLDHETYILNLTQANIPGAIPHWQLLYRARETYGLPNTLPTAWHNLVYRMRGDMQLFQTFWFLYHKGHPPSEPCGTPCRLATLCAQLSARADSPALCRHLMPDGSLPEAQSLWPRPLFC
#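 qHTS format. ASM enzyme prepared from human placenta hydrolyses the fluorogenic substrate HMU-PC0 (9 uM final) over 60 min at 37 °C after a 10 min compound preincubation.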
# TDP1 cell CPT = qHTS for Inhibitors of human tyrosyl-DNA phosphodiesterase 1 (TDP1): qHTS in cells in presence of CPT. Potency, µM (titrated, usually from 46.2 µM), inactives show at the top dose activity change, negative = growth inhibition, usual class: inhibitors. chicken DT40 Tdp1-/-;hTDP1 cells + 20 nM CPT, ATP luminescence, 48 h. 12% of 420,000 active; note: potency is the fitted concentration of half-maximal effect; % is set by controls: 0 for no effect and ±100 for the full control effect; nearly all actives have a fitted effect of over 55% in size
#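 Chicken DT40 Tdp1-/- cells stably complemented with human TDP1 were seeded at 400 cells/well in medium containing 20 nM camptothecin, exposed to pin-transferred compounds, and grown at 37 °C for at least 48 hr. Viability was read as ATP luminescence.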
# HepG2 tox = qHTS for Inhibitors of TGF-b: Cytotox Counterscreen. HepG2 CAGA-GFP viability, ATP luminescence, 18 h. AID 588856, 2011. 0.76% of 410,000 active. Potency, µM (series often up to 46.1 µM), without a hit: at the highest dose activity change, negative = cytotoxicity, most hits filed as cytotoxic; note: potency is the fitted concentration of half-maximal effect
#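 HepG2 CAGA-GFP cells (1000/well, DMEM with 1% FBS) received compound, then TGF-beta at 500 pg/mL final, and were incubated 18 hours at 37 degrees C. Viability was read by CellTiter-Glo luminescence. Media-only wells were set as complete cell-killing and DMSO as no toxicity.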
# TDP1 cell noCPT = qHTS for Inhibitors of human tyrosyl-DNA phosphodiesterase 1 (TDP1): qHTS in cells in absence of CPT; DT40 Tdp1-/- hTDP1 cells, no CPT, ATP luminescence, 48 h; Potency, µM (titrated, usually from 46.2 µM), inactives show at the highest dose activity change, negative = growth inhibition, actives largely listed as inhibitors; 15% of 420,000 active; AID 686978, 2013; note: potency is the fitted concentration of half-maximal effect; % is set by controls: 0 for no effect and ±100 for the full control effect; nearly all actives have a fitted effect of over 55% in size
#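 Luminescent ATP content (CellTiter-Glo) served as the growth readout. Knockout chicken DT40 cells expressing human TDP1 were exposed to compounds without camptothecin for a minimum 48 hr at 37 °C.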
# Numbers without * were called inactive; ? = inconclusive; . = not tested or not shown. Sampled rows, rich in hits. Any-hit rate of the full collection: about 19%. Unless noted, calls come from the whole dose curve; as a rule, active = well fitted curve in the direction sought with a large enough effect; inconclusive = small, poorly fitted or top-dose-only effect, or another doubt; inactive = no such curve, though single readings can be large; an effect the other way counts as inactive or inconclusive.
SMILES,IL-1B inflam inh,TGFb SMAD3 inh,S-ASM inh,TDP1 cell CPT,HepG2 tox,TDP1 cell noCPT
CCOc1cc(OCC)nc(S(C)(=O)=O)n1,0,-18%,0%,21µM*,-1%,15µM*
Cc1cc(C(=O)N2CC=C(c3ccccc3)CC2)c2ccccc2n1,-3,?,-1%,0.58µM*,-2%,0.92µM*
Cc1ccc(-c2nc3ccccc3[nH]2)cc1NC(=O)COc1ccc(Cl)cc1Cl,.,-34%,.,6.5µM*,-32%,5.2µM*
COc1ccc(N2CCN(C(=O)CSc3nnc(-c4cc5ccccc5cc4O)n3C)CC2)cc1,-11,?,1%,23µM*,-27%,18µM*
COC(=O)[C@]12CCCCC=C1N(Cc1ccco1)C(=O)[C@H](CC(=O)NCc1ccc(OC)c(OC)c1)C2,2,.,.,?,.,?
Cc1ccc(Cc2nc3ccccc3nc2SCC(=O)N2CCCCC2C)cc1 (stereo unspecified),.,16µM*,.,15µM*,-37%,23µM*
CC(C)c1ccc(NC(=O)c2cc(-c3cc(F)ccc3OCC3CCCO3)n[nH]2)cc1 (stereo unspecified),-11,0%,.,?,5%,?
O=C(NCCCO)c1cc2c([nH]c3ccccc32)c(-c2ccccc2)n1,-88*,-6%,4%,15µM*,-13%,13µM*
Cc1nc(-n2nc(C)c(Cc3ccc4c(c3)OCO4)c2C)sc1C(=O)Nc1ccc(Cl)cc1,.,14%,.,-19%,-13%,-29%
Cc1ccc2c(C)cc[n+](CCCS(=O)(=O)[O-])c2c1,-14,-2%,1%,-5%,14%,-14%
CN(C)S(=O)(=O)c1cccc(NC(=O)CSc2nc3ccccc3n2-c2ccccc2)c1,-11,?,-7%,?,-33%,26µM*
Cc1nn(C)c2c1c(C(F)(F)F)cc(=O)n2CC(=O)NCc1ccccc1Cl,.,11%,.,?,-1%,?
O=C(/C=C/c1ccc(Cl)cc1Cl)NC(=S)Nc1ccc(CN2CCOCC2)cc1,-14,?,-15%,16µM*,-43%,13µM*
CCOC(=O)C1=C(CN2CCN(c3ccccc3)CC2)NC(=O)NC1c1ccc(C)cc1 (stereo unspecified),.,?,.,26µM*,-23%,?
COC(=O)c1ccccc1NC(=O)c1ccc2nc(Cc3ccccc3)oc2c1,.,-1%,.,?,1%,?
CCc1ccc(-c2nn(CC(=O)NC3CCCC3)c3c2cnc2ccc(F)cc23)cc1,.,-9%,.,-22%,3%,-15%
COC(C[C@@H]1O[C@@H]1[C@H](O)[C@H](C)OCc1ccccc1)OC,32,-17%,5%,-7%,-4%,-2%
CC1CCC(NC(=O)CC(C)(C)Cc2nc3ccccc3c(=O)[nH]2)CC1 (stereo unspecified),-56*,-16%,-2%,16µM*,-12%,23µM*
O=C(CN(CCO)c1ccccc1)Nc1cccc(S(=O)(=O)N2CCCC2)c1,-4,-13%,-1%,18µM*,-15%,?
CC(C)C[C@H]1CNC(=S)N1CC1CCN(CCCC2CCCCC2)CC1,-54*,?,-2%,18µM*,-56%,?
Cc1ccc(-c2cn3c(n2)sc2cc(C(=O)NCCC4=CCCCC4)ccc23)c(C)c1,.,0%,.,16µM*,-14%,16µM*
NC(=O)NC1(C(=O)O)CCCC1,1,-3%,4%,-4%,2%,5%
COc1cccc(Nc2nnc(Cc3cccnc3)c3ccccc23)c1,-4,-25%,-4%,23%,-31%,0%
COc1ccc(NC(=O)C2CCCN(c3ncnc4onc(-c5ccc(F)cc5)c34)C2)cc1 (stereo unspecified),0,1%,-9%,?,11%,?
Cc1ccccc1NC(=O)c1sc2nc3c(c(-c4ccco4)c2c1N)CCCC3,?,-10%,6%,16µM*,-1%,?
SMILES,IL-1B inflam inh,TGFb SMAD3 inh,S-ASM inh,TDP1 cell CPT,HepG2 tox,TDP1 cell noCPT
NC(=O)N1N=C2/C(=C/c3ccccc3)CCCC2C1c1ccccc1 (stereo unspecified),-57*,?,2%,-20%,-23%,?
NC(=S)NN=C1C=CCCC1,14,-19%,4%,2.9µM*,-12%,4.6µM*
O=C(Nc1cn(-c2ccccc2)nc1-c1ccc(Cl)cc1)c1ccccc1,4,5%,-7%,?,1%,?
CCOc1ccc(/C=N/Nc2ccccc2)cc1,23,-5%,0%,?,-24%,15µM*
Cc1cccc(C(=O)Oc2ccc3ccc(O)cc3c2)c1,-10,-3%,-9%,?,6%,?
Cc1[nH]c2ccccc2c1C(=O)C(=O)NC1CC1,-3,-6%,-2%,2%,6%,15%
Cc1cccc(N(C(=O)CCC(=O)Nc2nccs2)C(C(=O)NC(C)(C)C)c2ccc(O)cc2)c1 (stereo unspecified),-8,?,-3%,-12%,-1%,-29%
Cc1cccc(C)c1NC(=O)CSc1nc2ncccc2o1,.,32%,.,0%,-1%,-20%
CSc1ncnc2c1ncn2CCCNCCc1ccccn1,-3,-23%,.,6%,-22%,7%
CCC(C)c1ccccc1N1CC(C(=O)Nc2ccc(S(=O)(=O)N3CCOCC3)cc2)CC1=O (stereo unspecified),-9,-16%,-1%,23µM*,-1%,23µM*
NC(=NC(=O)c1ccc(Cl)cc1)N1N=CCC1c1ccccc1 (stereo unspecified),-27,-6%,-3%,2%,-9%,?
COc1ccc(S(=O)(=O)Nc2cccc3c2O[C@H](CN(C)CC2CCCCC2)[C@@H](C)CN([C@H](C)CO)C3=O)cc1,-1,?,-2%,-5%,-6%,2%
CCC(=O)N1CCc2cc(Br)cc(S(=O)(=O)CCC(=O)N3CCN(c4cccc(C)c4)C(C)C3)c21 (stereo unspecified),.,?,.,?,-30%,?
CC(C)Cn1c(C(C)C)nc([N+](=O)[O-])c1S(=O)(=O)c1ccc(F)cc1,-89*,?,0%,2.3µM*,-44%,3.3µM*
Cc1ccc(OCc2nc(-c3ccc(C(=O)N4CCN(c5cccc(C(F)(F)F)c5)CC4)cc3)oc2C)cc1,.,-13%,.,16µM*,-17%,?

# Source: PubChem BioAssay
